Hits are enriched below; roughly 3.8% of the tested compounds scored in any of these assays.
PfHsp90 yeast 2: growth inhibition of PfHsp90-expressing yeast, primary screen, antimalarial PfHsp90 inhibitor project, S. cerevisiae, BacTiter-Glo luminescence, single point, set 2; BacTiter-Glo ATP, 48 h; yeast lacking PDR1 and PDR3 efflux regulators; 0.32% of 310,000 active; AID 504621, 2011; inhibition, % at 9.4 µM;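 active = every replicate shows inhibition above about 80%, whatever the replicate mean, limit read from the data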;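 note: 0% = DMSO neutral controls and 100% = 20 µM radicicol positive controls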
tim23-1 inh: growth inhibitors of tim23-1 mutant yeast, primary screen, luminescence, uHTS; inhibition, % at 20 µM; 1.3% of 330,000 active; S. cerevisiae tim23-1 growth, BacTiter-Glo luminescence, 24 h;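 active = growth inhibition of the mutant yeast at or above 50%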;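 note: temperature-sensitive mutant grown at 25 °C; plate controls were DMSO-treated mutant yeast for no effect and medium wells lacking yeast for full effect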
tim10-1 inh: growth inhibitors of tim10-1 mutant yeast, primary screen, luminescence, uHTS. S. cerevisiae tim10-1 ts strain growth, BacTiter-Glo, 24 h. inhibition, % at 20 µM. 2.2% of 330,000 active. AID 463190, 2010;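 active = inhibition of at least 40%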;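 note: mutant grown at 25 °C; 0% = DMSO wells with yeast and 100% = wells holding no yeast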
TIM10 inh: growth inhibitors of isogenic TIM10 control yeast, primary screen, counter-screen for tim10-1 yeast inhibitor project, luminescence, uHTS; S. cerevisiae TIM10 strain growth, BacTiter-Glo luminescence, 24 h; inhibition, % at 10 µM; 1.4% of 330,000 active; AID 463195, 2010;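 active = inhibition of 40% or more at the single tested concentration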;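 note: wild-type TIM10 isogenic control strain grown at permissive 25 °C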
B2AR ag: beta2AR agonists driving receptor internalization, primary screen, cell-based, FAP fluorogen, flow cytometry. response, % (concentration not given with the values). 0.43% of 340,000 active. Am2.2-beta2AR cells;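 active = response above a set limit, near 3 SD of response in nonfluorescent compounds, cut at about 42% in these data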
Target sequence (P07550 whole entry, looked up): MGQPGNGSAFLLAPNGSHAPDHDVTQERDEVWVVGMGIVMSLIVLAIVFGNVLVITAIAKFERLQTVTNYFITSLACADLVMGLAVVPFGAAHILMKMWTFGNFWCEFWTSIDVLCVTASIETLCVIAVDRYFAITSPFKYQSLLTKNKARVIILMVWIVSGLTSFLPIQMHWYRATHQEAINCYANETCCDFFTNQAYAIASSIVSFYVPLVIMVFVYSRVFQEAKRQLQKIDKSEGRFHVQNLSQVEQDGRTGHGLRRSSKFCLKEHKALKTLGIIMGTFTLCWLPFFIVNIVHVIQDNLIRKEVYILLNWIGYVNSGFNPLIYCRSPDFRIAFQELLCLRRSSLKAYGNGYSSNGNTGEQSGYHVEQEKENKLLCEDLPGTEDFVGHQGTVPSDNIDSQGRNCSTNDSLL
tim10-1 conf: growth inhibitors of tim10-1 mutant yeast, confirmation, single concentration, luminescence, S. cerevisiae; shares compounds with tim10-1 inh; S. cerevisiae tim10-1 ts strain growth, BacTiter-Glo, 24 h; inhibition, % at 20 µM; 56% of 7,400 active;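 active = inhibition of yeast growth at or above a set limit in either of two repeat tests at 20 µM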;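 note: tim10-1 mutant grown at permissive 25 °C to find synthetic lethal compounds; 0% = DMSO yeast wells and 100% = medium wells without yeast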
The depositor's hits bear a star; / = not tested or not shown.

SMILES	PfHsp90 yeast 2	tim23-1 inh	tim10-1 inh	TIM10 inh	B2AR ag	tim10-1 conf
Cc1ccc(-n2nc3c(=O)n(C(C)C(=O)NCCC4=CCCCC4)nc(C)c3c2C)cc1 (stereo not given)	6	26	35	-15	2	/
CC(=O)NC1(C(F)(F)F)NC(=O)N(CCc2ccccc2)C1=O (stereo not given)	11	4	6	6	-4	/
COc1cnc(-c2ccccn2)nc1Sc1ccccc1Cl	/	46	47*	18	4	34*
Cc1ccc2c(CC(=O)NC3=NCCS3)coc2c1	-7	3	10	17	4	/
COc1ccccc1/C=C/C(=O)OCC(=O)Nc1c(C)nn(-c2ccccc2)c1C	/	31	45*	14	2	29
Cc1ccc(Cl)c(OCC(=O)NC2CCN(Cc3ccccc3)CC2)c1	/	-2	68*	-25	-2	-49
CCOC(=O)/C=C/C(=O)Nc1ccc(S(=O)(=O)N2CCCCCC2)cc1	/	39	44*	29	2	34*
O=C1N=C(N2C=CC(=C3C=CNC=C3)C=C2)/C(=C/N=NC(=O)c2ccccc2)S1	-3	12	-9	14	6	/
O=P1(NC2CCCC2)OCC2(CO1)COP(=O)(NC1CCCC1)OC2 (stereo not given)	14	/	/	/	1	/
CC1CCC2(CC1)C(Nc1cccc(Cl)c1)=NC(=S)N2CC#N (stereo not given)	-25	41	43*	30	6	39*
CCN(CC)CCCN(C(=O)c1ccco1)c1nc(-c2ccc(Cl)cc2)cs1	-4	17	41*	15	10	23
CC(=O)Oc1ccc(Cl)cc1CN(C(C)=O)C1CCCCC1	/	/	/	/	-1	/
COc1cc(Br)ccc1C1CC(=O)C(C)C(c2ccc(Br)cc2OC)N1 (stereo not given)	23	26	53*	20	2	10
COc1ccccc1/C=C/C(=O)NCCc1ccccn1	2	-3	-17	4	-3	/
CCCc1cc(=O)oc2c(C)c(OCC(=O)Nc3ccc(CN4CCOCC4)cc3)ccc12	-7	11	40*	39	3	33*
S=c1[nH]nc(-c2cc(-c3ccccc3)n[nH]2)n1/N=C/C(Br)=C/c1ccccc1	/	50	47*	14	9	43*
CC1CN(S(=O)(=O)c2cccc(C(=O)N(Cc3nnc(-c4ccccc4Cl)o3)C3CC3)c2)CC(C)O1 (stereo not given)	/	-33	10	-30	0	/
CCCNC(=O)Cn1c(=O)/c(=C/c2ccc(-c3ccc([N+](=O)[O-])cc3)o2)s/c1=C\C(=O)C(C)(C)C	-2	/	/	/	/	/
COc1cccc(-c2nc(C(=O)NCC3CCCO3)cc3c2[nH]c2ccccc23)c1 (stereo not given)	-23	29	31	17	17	/
COc1ccc(CN(C2CCCC2)S(=O)(=O)c2ccc(-n3cnnn3)cc2)cc1OC	11	-4	28	-13	5	/
O=C(/C=C/c1cccnc1)c1ccc([N+](=O)[O-])cc1	12	18	22	7	-5	/
Cc1ccc(NC(=O)CSc2nc(=O)n(Cc3ccncc3)c3c2CCC3)c(C)c1	/	0	4	2	-3	/
COCCn1c(C)c(C)c2c(NCCc3ccccc3)ncnc21	-16	23	21	24	3	/
CSc1nc2nccc(/C=C\c3ccccc3)n2n1	12	34	53*	24	-13	38*
C=CCN(CC=C)c1nc2ccccc2nc1C(C#N)C(=O)OC(C)C (stereo not given)	-20	49	45*	32	0	38*
SMILES	PfHsp90 yeast 2	tim23-1 inh	tim10-1 inh	TIM10 inh	B2AR ag	tim10-1 conf
CC(OC(=O)CNS(=O)(=O)c1ccc2ccccc2c1)C(=O)N(C)c1ccccc1 (stereo not given)	0	24	21	16	0	/
O=C(Cn1c(=O)n(-c2cccc(C(F)(F)F)c2)c(=O)c2sccc21)NCC1CCCO1 (stereo not given)	-16	3	9	0	2	/
CCCC(c1nnnn1Cc1cccs1)N1CCN(c2ccc(OC)cc2)CC1 (stereo not given)	-16	24	43*	31	-4	16
Cc1cccn2c(=O)c(C=O)c(N3CCN(c4ccc(F)cc4)CC3)nc12	12	28	49*	33	28	36*
CCCc1ccc2oc(C(=O)N3CCC(C(N)=O)(N4CCCCC4)CC3)c(C)c2c1	2	42	42*	22	-7	27
CSCCC(N=C1NS(=O)(=O)c2ccccc21)C(=O)NCCc1ccccc1 (stereo not given)	17	-3	-5	-9	4	/
C#CCOCCOCCOCCNc1nc(N2CCN(C(=O)CCCCCCCCCCNC(=O)[C@H](CCC(=O)O)n3cc(CCCCCN)nn3)CC2)nc(N2CCN(C(=O)CCCCCCCCCCNC(=O)[C@@H]([C@H](C)O)n3cc(C)nn3)CC2)n1	-16	24	9	5	25	/
Cc1ccc([N+](=O)[O-])cc1NC(=O)CN(C(=O)c1ccccc1Cl)C1CCCCC1	-3	31	40*	20	0	17
COc1ccc2nc(NC(=O)C3=NN(c4ccccc4)C(=O)CC3)sc2c1	-4	23	43*	16	0	27
COc1ccc(-c2cc(C(=O)N3CCCCCC3)c3ccccc3n2)cc1	3	46	52*	19	3	13
CN(C)c1ccc(/C=C/c2c([N+](=O)[O-])c(=O)n(C)c(=O)n2C)cc1	3	-6	-8	-1	2	/
CSc1ncccc1C(=O)Nc1ccc(S(=O)(=O)N2CCCC2)cc1	12	19	18	10	10	/
Nc1ccc(-c2cc(-c3cccc(N)c3)nc(-c3ccccc3)n2)cc1	16	-7	-1	-21	-3	/
O=C(Nc1cccc(-c2cccc(F)c2)c1)C1CCN(C2CCOCC2)CC1	-11	12	43*	-24	6	-54
O=S(=O)(C/C(=C/CO)S(=O)(=O)c1ccccc1)c1ccccc1	-32	26	44*	18	28	19
O=C(COC(=O)c1ccc2c(c1)OCCO2)NC1CCCCC1	-5	13	16	4	-6	/
C=CCn1c(C)cc(C(=O)CSc2nnc3n(CCC)c(=O)c4ccccc4n23)c1C	7	/	/	/	3	/
O=C1N=c2ccccc2=C1c1sc(=S)n(NC(=O)c2ccccc2)c1O	-15	18	17	7	-1	/
N/C(=N\OC(=O)c1ccc(Br)cc1)c1ccncc1	0	29	53*	37	6	43*
N/C(=N\OC(=O)c1cccc(Br)c1)c1ccncc1	10	12	41*	11	-10	35*
Cn1cc(/C=N/NC(=O)COc2ccccc2[N+](=O)[O-])c2ccccc21	-3	14	29	25	-7	/

Screening results as filed in PubChem BioAssay.
